Measurements: PubChem BioAssay (NCATS)
Records with an inconclusive call do not appear. The source made the active and inactive calls. Calls follow the shape of the dose curve; as a rule, active = well fitted curve in the direction sought with a large enough effect; inconclusive = small, poorly fitted or top-dose-only effect, or another doubt; inactive = no such curve, though single readings can be large; an effect the other way counts as inactive or inconclusive.

Experiments:
[1] = S16 Schwann cell viability assay (CellTiter-Glo assay) (AID 624031);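 also: native untransfected S16 rat Schwann cells; cellular ATP luminescence as a viability measure; nearly all actives have a fitted effect of over 70% in size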
Procedure, shortened: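 Parental S16 cells, 24 h compound, 37 °C. ATP-luminescence viability; DMSO = 0% activity, empty wells as reference; curves classified by fit quality and efficacy.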

3D7 = assay: qHTS profiling for inhibitors of Plasmodium falciparum proliferation (AID 504749); also: nearly all actives have a fitted effect of over 60% in size; conditions: P. falciparum in erythrocytes, SYBR Green DNA, 72 h; series mostly up to 28.7 µM
Procedure, shortened: (§1)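 Parasite proliferation within erythrocytes, 72 h exposure. Endpoint: SYBR Green I fluorescence after overnight lysis at room temperature. Controls: 0.29 uM artemisinin, DMSO.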

AA1029 = assay: as above; conditions: P. falciparum in erythrocytes, SYBR Green DNA, 72 h; series mostly up to 28.7 µM
Procedure, shortened: as §1

CP215 = assay: as above; conditions: P. falciparum in erythrocytes, SYBR Green DNA, 72 h; series mostly up to 28.7 µM
Procedure, shortened: as §1

CP217 = assay: as above; conditions: P. falciparum in erythrocytes, SYBR Green DNA, 72 h; series mostly up to 28.7 µM
Procedure, shortened: as §1

CP252 = assay: as above; conditions: P. falciparum in erythrocytes, SYBR Green DNA, 72 h; series mostly up to 28.7 µM
Procedure, shortened: as §1

CP256 = assay: as above; conditions: P. falciparum in erythrocytes, SYBR Green DNA, 72 h; series mostly up to 28.7 µM
Procedure, shortened: as §1

CP260 = assay: as above; conditions: P. falciparum in erythrocytes, SYBR Green DNA, 72 h; series mostly up to 28.7 µM
Procedure, shortened: as §1

CP266 = assay: as above; conditions: P. falciparum in erythrocytes, SYBR Green DNA, 72 h; series mostly up to 28.7 µM
Procedure, shortened: as §1

CP297 = assay: as above; conditions: P. falciparum in erythrocytes, SYBR Green DNA, 72 h; series mostly up to 28.7 µM
Procedure, shortened: as §1

CP315 = assay: as above; conditions: P. falciparum in erythrocytes, SYBR Green DNA, 72 h; series mostly up to 28.7 µM
Procedure, shortened: as §1

CP329 = assay: as above; conditions: P. falciparum in erythrocytes, SYBR Green DNA, 72 h; series mostly up to 28.7 µM
Procedure, shortened: as §1

DIV14 = assay: as above; conditions: P. falciparum in erythrocytes, SYBR Green DNA, 72 h; series mostly up to 28.7 µM
Procedure, shortened: as §1

FAB9 = assay: as above; conditions: P. falciparum in erythrocytes, SYBR Green DNA, 72 h; series mostly up to 28.7 µM
Procedure, shortened: as §1

JCK = assay: as above; conditions: P. falciparum in erythrocytes, SYBR Green DNA, 72 h; series mostly up to 28.7 µM
Procedure, shortened: as §1

N140 = assay: as above; conditions: P. falciparum in erythrocytes, SYBR Green DNA, 72 h; series mostly up to 28.7 µM
Procedure, shortened: as §1

PC15 = assay: as above; conditions: P. falciparum in erythrocytes, SYBR Green DNA, 72 h; series mostly up to 28.7 µM
Procedure, shortened: as §1

PC49 = assay: as above; conditions: P. falciparum in erythrocytes, SYBR Green DNA, 72 h; series mostly up to 28.7 µM
Procedure, shortened: as §1

SC27B = assay: as above; conditions: P. falciparum in erythrocytes, SYBR Green DNA, 72 h; series mostly up to 28.7 µM
Procedure, shortened: as §1

TAB165 = assay: as above; conditions: P. falciparum in erythrocytes, SYBR Green DNA, 72 h; series mostly up to 28.7 µM
Procedure, shortened: as §1

Measured: Potency

CCN(CC)CCO[C@H]1CC[C@@]2(C)C(=CC[C@@H]3[C@H]2CC[C@]2(C)C(=O)CC[C@H]32)C1
inactive: all assays above
